# Measurements taken from the supplement of paper PMC10849652.
# About 8,800 targets were measured; listed, in parts, are those with a hit and a random draw of the rest. About 0.5% of all pairs of compound and target were hits. A number with no mark means an inactive call.
# Columns and labels:
# Test in all cases: log2 fold change, soluble protein after heating vs DMSO (PISA); higher = thermal stabilisation; K562 lysate, 10 uM; active = over 0.2 and 3.5 SD of the protein, either way, in both replicates (recomputed)
# vemurafenib = compound: CCCS(=O)(=O)Nc1ccc(F)c(C(=O)c2c[nH]c3ncc(-c4ccc(Cl)cc4)cc23)c1F [vemurafenib]
# How it was run: (§1)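 K562 pellets were dounce-homogenised in PBS pH 7.4 containing 1 mM MgCl2, and the crude extract, at 1 mg/mL protein, was exposed to 10 μM compound for 30 min. Aliquots were heated for 3 min across 48°C-58°C, pooled, brought to 0.5% NP-40 at 4°C and spun at 21,000xg for 90 min, with the supernatant taken as soluble protein. TMTpro 16plex LC-MS/MS with equalised channel sums quantified that protein. Values are log-two fold changes in thermal stability relative to solvent controls, taken from duplicates.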
# [1] = compound: CCCS(=O)(=O)Nc1ccc(F)c(C(=O)c2c[nH]c3ncc(Cl)cc23)c1F
# How it was run: as §1
# barasertib = compound: CCN(CCCOc1ccc2c(Nc3cc(CC(=O)Nc4cccc(F)c4)[nH]n3)ncnc2c1)CCOP(=O)(O)O [barasertib]
# How it was run: as §1
# [2] = compound: CC[C@@H]1C(=O)N(C)c2cnc(Nc3ccc(C(=O)NC4CCN(C)CC4)cc3OC)nc2N1C1CCCC1
# How it was run: as §1
# volasertib = compound: CC[C@@H]1C(=O)N(C)c2cnc(Nc3ccc(C(=O)N[C@H]4CC[C@H](N5CCN(CC6CC6)CC5)CC4)cc3OC)nc2N1C(C)C [volasertib]
# How it was run: as §1
# [3] = compound: CCn1c(C(=O)N(C2CC2)C2CC2)cc2c3c(ncn3C)c(Nc3cc(C)n(C)n3)nc21
# How it was run: as §1
# [4] = compound: CCn1cc(-c2ccnc3[nH]c(-c4cccc(CN(C)C)c4)cc23)c(-c2ccc(NC(=O)N(C)C)cc2)n1
# How it was run: as §1
# [5] = compound: CN1CCC(CNc2ccc3ncc(-c4cccc(OC(F)(F)F)c4)n3n2)CC1
# How it was run: as §1
# saracatinib = compound: CN1CCN(CCOc2cc(OC3CCOCC3)c3c(Nc4c(Cl)ccc5c4OCO5)ncnc3c2)CC1 [saracatinib]
# How it was run: as §1
# sotrastaurin = compound: CN1CCN(c2nc(C3=C(c4c[nH]c5ccccc45)C(=O)NC3=O)c3ccccc3n2)CC1 [sotrastaurin]
# How it was run: as §1
# UniProt P02792, sequence (P02792 whole entry, looked up): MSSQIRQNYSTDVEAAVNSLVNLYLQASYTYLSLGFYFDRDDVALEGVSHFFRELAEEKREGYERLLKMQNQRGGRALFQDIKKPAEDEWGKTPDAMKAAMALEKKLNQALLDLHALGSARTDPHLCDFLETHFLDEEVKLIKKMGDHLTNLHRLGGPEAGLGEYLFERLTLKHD
# UniProt P04406, sequence (P04406 whole entry, looked up): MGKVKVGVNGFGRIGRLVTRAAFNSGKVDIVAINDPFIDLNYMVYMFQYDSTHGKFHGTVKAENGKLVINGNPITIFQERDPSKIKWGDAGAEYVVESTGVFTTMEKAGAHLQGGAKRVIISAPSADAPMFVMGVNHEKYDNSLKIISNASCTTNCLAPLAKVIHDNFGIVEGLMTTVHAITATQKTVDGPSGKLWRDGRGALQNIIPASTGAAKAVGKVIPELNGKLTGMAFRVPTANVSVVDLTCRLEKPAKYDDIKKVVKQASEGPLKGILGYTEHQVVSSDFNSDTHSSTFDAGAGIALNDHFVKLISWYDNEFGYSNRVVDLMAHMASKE
# UniProt P57678, sequence (P57678 whole entry, looked up): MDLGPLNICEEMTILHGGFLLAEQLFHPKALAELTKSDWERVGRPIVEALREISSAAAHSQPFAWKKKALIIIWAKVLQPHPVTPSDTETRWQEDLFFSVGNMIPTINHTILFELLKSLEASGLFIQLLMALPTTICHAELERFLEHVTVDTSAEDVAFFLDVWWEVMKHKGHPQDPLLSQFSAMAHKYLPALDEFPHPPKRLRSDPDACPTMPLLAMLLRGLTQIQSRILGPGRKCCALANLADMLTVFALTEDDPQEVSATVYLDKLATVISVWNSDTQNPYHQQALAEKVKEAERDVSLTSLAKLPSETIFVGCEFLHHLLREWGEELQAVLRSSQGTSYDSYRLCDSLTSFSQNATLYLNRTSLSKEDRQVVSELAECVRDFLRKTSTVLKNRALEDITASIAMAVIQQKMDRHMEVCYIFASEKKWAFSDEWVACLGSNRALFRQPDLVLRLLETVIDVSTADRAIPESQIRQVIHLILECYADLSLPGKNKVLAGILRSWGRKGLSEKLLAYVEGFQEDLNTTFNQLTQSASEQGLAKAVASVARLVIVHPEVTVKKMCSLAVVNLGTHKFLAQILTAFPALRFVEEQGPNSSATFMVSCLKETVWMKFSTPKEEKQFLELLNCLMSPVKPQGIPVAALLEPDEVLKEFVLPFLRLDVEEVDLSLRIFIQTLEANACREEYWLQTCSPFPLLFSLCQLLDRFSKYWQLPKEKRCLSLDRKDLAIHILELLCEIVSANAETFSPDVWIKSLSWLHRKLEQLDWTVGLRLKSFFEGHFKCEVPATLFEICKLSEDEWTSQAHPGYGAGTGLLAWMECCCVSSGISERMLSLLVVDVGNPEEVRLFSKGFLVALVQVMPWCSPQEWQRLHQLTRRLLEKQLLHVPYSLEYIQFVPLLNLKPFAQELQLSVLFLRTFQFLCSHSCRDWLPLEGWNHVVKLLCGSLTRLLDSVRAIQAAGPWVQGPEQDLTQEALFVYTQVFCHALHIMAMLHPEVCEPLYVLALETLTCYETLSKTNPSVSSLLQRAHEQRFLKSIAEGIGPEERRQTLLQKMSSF
# UniProt O95208, sequence (O95208 whole entry, looked up): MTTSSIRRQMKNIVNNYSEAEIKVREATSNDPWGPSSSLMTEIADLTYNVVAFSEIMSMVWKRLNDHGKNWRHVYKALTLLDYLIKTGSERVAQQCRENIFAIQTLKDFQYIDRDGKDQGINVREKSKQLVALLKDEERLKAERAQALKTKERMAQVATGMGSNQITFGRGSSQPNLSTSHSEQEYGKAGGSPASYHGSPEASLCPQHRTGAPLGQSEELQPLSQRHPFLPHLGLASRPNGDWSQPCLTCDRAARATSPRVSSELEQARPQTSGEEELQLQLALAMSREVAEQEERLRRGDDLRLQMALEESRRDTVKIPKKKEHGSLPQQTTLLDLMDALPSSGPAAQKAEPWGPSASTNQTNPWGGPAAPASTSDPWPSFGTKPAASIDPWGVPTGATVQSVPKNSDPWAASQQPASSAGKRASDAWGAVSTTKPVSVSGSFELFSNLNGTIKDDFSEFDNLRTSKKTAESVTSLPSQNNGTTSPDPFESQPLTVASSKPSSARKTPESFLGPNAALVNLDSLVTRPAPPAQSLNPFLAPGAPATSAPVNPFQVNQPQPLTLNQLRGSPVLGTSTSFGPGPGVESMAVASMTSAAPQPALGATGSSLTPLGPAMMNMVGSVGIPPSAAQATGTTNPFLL
# UniProt Q9UET6, sequence (Q9UET6 whole entry, looked up): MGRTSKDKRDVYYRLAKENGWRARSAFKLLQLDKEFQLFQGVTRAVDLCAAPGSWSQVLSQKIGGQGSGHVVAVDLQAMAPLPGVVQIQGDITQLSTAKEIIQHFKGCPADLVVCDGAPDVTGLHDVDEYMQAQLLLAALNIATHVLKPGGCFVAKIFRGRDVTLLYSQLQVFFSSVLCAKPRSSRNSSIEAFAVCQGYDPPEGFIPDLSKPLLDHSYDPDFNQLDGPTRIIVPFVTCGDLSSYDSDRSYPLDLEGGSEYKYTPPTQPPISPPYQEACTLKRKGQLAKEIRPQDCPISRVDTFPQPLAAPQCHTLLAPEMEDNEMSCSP
# UniProt O43768, sequence (O43768 whole entry, looked up): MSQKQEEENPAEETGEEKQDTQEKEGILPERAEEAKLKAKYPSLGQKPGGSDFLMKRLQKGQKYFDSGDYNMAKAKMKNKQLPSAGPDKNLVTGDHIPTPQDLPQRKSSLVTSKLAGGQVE
# UniProt Q8TB52, sequence (Q8TB52 whole entry, looked up): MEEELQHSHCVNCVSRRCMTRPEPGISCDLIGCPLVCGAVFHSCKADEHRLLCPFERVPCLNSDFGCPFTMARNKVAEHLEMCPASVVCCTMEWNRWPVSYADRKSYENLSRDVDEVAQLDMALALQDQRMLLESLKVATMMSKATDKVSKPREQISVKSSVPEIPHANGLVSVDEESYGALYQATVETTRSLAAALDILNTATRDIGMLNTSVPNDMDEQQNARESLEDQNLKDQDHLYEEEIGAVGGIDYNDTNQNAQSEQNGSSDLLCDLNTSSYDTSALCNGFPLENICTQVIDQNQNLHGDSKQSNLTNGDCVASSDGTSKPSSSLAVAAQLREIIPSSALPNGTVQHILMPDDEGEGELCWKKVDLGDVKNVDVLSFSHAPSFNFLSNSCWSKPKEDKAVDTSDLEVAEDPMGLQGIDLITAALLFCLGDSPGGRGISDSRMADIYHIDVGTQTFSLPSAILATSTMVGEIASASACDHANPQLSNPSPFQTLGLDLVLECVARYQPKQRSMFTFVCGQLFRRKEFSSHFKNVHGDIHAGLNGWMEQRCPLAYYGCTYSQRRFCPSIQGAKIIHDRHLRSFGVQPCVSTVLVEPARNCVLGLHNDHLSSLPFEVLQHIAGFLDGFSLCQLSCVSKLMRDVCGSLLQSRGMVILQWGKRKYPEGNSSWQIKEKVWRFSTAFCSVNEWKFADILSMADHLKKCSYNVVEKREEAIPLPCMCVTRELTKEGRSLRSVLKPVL
# UniProt Q8WWZ3, sequence (Q8WWZ3 whole entry, looked up): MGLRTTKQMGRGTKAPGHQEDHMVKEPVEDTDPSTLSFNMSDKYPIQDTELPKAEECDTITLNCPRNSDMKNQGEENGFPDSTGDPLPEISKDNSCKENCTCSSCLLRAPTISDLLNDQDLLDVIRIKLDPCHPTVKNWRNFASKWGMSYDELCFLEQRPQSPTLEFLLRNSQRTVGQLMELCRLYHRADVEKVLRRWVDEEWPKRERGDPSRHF
# UniProt O60645, sequence (O60645 whole entry, looked up): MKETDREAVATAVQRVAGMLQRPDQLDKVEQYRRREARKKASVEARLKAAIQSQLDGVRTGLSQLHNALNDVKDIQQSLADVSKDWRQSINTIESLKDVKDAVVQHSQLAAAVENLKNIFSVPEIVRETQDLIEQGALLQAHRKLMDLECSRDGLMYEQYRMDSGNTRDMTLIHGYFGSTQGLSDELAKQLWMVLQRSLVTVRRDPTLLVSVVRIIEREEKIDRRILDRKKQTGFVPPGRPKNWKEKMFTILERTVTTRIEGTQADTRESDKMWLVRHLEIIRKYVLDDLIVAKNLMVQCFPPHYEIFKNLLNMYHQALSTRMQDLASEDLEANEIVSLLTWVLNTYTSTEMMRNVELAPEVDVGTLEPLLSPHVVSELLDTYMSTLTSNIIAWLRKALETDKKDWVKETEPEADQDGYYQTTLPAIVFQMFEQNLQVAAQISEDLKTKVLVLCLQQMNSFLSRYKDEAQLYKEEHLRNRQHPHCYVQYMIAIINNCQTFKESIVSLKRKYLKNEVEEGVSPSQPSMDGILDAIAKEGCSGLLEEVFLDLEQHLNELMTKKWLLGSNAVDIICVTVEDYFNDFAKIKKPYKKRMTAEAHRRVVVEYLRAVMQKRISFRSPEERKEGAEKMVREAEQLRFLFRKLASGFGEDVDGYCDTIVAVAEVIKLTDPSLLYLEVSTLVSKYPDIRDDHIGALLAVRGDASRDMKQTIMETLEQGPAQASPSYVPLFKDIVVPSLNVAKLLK
# UniProt Q8NCA5, sequence (Q8NCA5 whole entry, looked up): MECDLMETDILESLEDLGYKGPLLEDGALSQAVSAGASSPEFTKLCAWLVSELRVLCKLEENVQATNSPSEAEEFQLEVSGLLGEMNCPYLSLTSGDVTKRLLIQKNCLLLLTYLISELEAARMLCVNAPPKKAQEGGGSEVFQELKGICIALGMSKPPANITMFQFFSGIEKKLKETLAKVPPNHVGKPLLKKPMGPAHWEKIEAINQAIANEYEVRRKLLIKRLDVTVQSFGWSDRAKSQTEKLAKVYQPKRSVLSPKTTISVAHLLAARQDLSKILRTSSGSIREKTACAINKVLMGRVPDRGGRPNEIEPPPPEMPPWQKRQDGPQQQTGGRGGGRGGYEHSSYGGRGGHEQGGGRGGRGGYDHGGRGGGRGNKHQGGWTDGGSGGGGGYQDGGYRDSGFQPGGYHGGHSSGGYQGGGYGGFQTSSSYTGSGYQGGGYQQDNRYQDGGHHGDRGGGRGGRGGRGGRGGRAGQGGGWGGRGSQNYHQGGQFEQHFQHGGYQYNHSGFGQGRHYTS
Target,log2 fold change (vemurafenib),log2 fold change [1],log2 fold change (barasertib),log2 fold change [2],log2 fold change (volasertib),log2 fold change [3],log2 fold change [4],log2 fold change [5],log2 fold change (saracatinib),log2 fold change (sotrastaurin)
FAM114A2 (UniProt Q9NRY5),0.054,0.049,0.086,0.131,-0.013,0.014,0.049,-0.039,0.03,0.033
GAPDH (UniProt P04406),-0.031,0.002,-0.016,-0.006,-0.002,-0.009,0.042,-0.032,0,-0.01
FAM118B (UniProt Q9BPY3),-0.06,0.03,0.004,-0.014,0.001,0.022,-0.03,-0.027,0.004,0.048
FUBP3 (UniProt Q96I24),-0.007,0.019,0.048,0.046,-0.032,0.042,0.028,-0.012,0.03,-0.077
"ENO1, A0A2R8YEM5",-0.03,-0.017,-0.056,0.008,0.004,-0.04,-0.44 (active),0.325 (active),0.031,-0.011
G6PD isoform 2 (UniProt P11413),0.003,0.008,-0.029,-0.02,-0.061,0.016,0.063,-0.04,0.032,-0.017
FIGNL1 (UniProt Q6PIW4),-0.012,0.042,0.03,-0.063,-0.047,0.027,-0.108,0.036,0.006,-0.015
FTSJ1 (UniProt Q9UET6),-0.036,-0.006,-0.043,-0.04,-0.056,-0.003,0.067,0.027,-0.018,0.089
ENSA isoform 3 (UniProt O43768),-0.034,-0.016,-0.052,0.049,0.025,0.033,0.212,-0.058,-0.021,-0.007
EDC3 (UniProt Q96F86),-0.011,0.019,-0.01,0.066,-0.016,-0.012,-0.017,-0.043,0.006,0.018
FASTKD2 (UniProt Q9NYY8),-0.014,-0.002,0.037,0.004,-0.036,0.011,-0.072,0.03,0.012,0.014
EP300 (UniProt Q09472),-0.018,-0.01,0.007,-0.006,-0.042,-0.009,-0.151,0.058,0.027,-0.022
EXOC4 (UniProt Q96A65),0.079,0.01,0.055,-0.06,-0.055,0.025,0.022,-0.079,0.006,0.018
FAM118A (UniProt Q9NWS6),-0.013,0.011,0.018,-0.017,-0.009,-0.031,-0.135,0.077,0.063,0.025
EDARADD (UniProt Q8WWZ3),-0.066,0.02,0.255 (active),-0.023,-0.006,-0.011,-0.14,0.057,0.04,-0.074
FAM83A (UniProt Q86UY5),0.038,-0.002,0.035,-0.001,0.003,0.05,0.103,0.06,0.01,-0.049
DSTN (UniProt P60981),-0.006,-0.002,-0.005,-0.015,-0.013,0.015,0.025,0.035,-0.005,-0.011
GIGYF2 (UniProt Q6Y7W6),-0.001,-0.017,0.049,0.093,-0.05,-0.001,0.028,-0.055,0.009,-0.001
FAM98A (UniProt Q8NCA5),0.063,0.032,-0.016,0.045,-0.029,-0.005,0.088,-0.08,-0.028,0.017
GEMIN4 (UniProt P57678),0.036,0.025,0.041,-0.037,-0.053,0.023,-0.168,-0.091,0.091,0.041
FYCO1 isoform 4 (UniProt Q9BQS8),0.024,0.019,0.045,0.027,-0.004,0.031,-0.104,0.063,0.04,0
DYNC1I2 isoform 2 (UniProt Q13409),-0.073,0.042,-0.123,0.132,-0.039,0.035,-0.022,0.082,-0.077,0.006
FTL (UniProt P02792),-0.063,0.047,-0.005,0.03,0.06,-0.327,-0.041,0.092,0.058,0.036
FBXO30 (UniProt Q8TB52),-0.065,0.02,0.015,-0.026,-0.042,0.009,0.208,-0.115,-0.015,-0.013
EPN2 (UniProt O95208),0.019,0.027,0.043,0.044,0.016,-0.002,-0.417 (active),0.08,0.004,0.002
EXOC3 (UniProt O60645),0.049,0.021,0.02,-0.081,-0.086,0.045,-0.057,-0.001,0.004,0.03
FKBP8 isoform 2 (UniProt Q14318),-0.037,-0.01,0.366,-0.045,0.005,-0.029,0.033,-0.084,-0.022,0.006
FARSB (UniProt Q9NSD9),-0.009,0.006,0.018,0.003,-0.024,0.016,0,-0.018,0.022,0.095
GDPD1 (UniProt Q8N9F7),0.116,0.055,-0.005,0.041,-0.008,0.004,0.074,-0.032,-0.023,0.005
